Consider one sequence from PMC7862700, “An all-to-all approach to the identification of sequence-specific readers for epigenetic DNA modifications on cytosine”.

Common to all, as to assay: DAPPL (digital affinity profiling via proximity ligation, sequencing); 10 mM Tris-HCl pH 7.5, 50 mM NaCl, 1 mM DTT, 4% glycerol, room temperature, 30 min; GST-TFs on glutathione beads, 16-mer random dsDNA library, 0.1% formaldehyde crosslink after washing; high values mean tight binding
One assay concerns the target T1, FEV (Homo sapiens, UniProt Q99581 1-238).
T1 sequence: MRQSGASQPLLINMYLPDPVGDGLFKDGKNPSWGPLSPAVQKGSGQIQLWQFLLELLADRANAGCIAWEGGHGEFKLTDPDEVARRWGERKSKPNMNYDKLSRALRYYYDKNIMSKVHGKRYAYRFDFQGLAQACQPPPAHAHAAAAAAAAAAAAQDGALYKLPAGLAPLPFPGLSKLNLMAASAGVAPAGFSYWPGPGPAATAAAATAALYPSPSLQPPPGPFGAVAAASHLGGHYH
To be noted: protein: recombinant; tags: N-terminal GST; dsDNA, one strand shown. The essentials: (§1)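 Each value of binding signal is a hexamer's read frequency for a factor divided by the same hexamer's frequency in the tag-only sample. Barcoded, bead-captured GST fusions of human transcription factors made in yeast were pooled with that sample and incubated with 200 nmole of a random double-stranded 16-mer DNA library in Tris/NaCl/DTT/glycerol buffer at room temperature for 30 min. Washing, 0.1% formaldehyde crosslinking, proximity ligation, PCR and Illumina NextSeq500 sequencing followed.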

In another assay the target is ETV5 (Homo sapiens, UniProt P41161 1-510). To be noted: protein: recombinant; tags: N-terminal GST; dsDNA, one strand shown. The essentials:
as §1

The next assay has as its target HSF1 (Homo sapiens, UniProt Q00613 1-529). To be noted: protein: recombinant; tags: N-terminal GST; chain copies: 3; dsDNA, one strand shown. The essentials:
as §1

In another assay the target is T2, SPIC (Homo sapiens, UniProt Q8N5J4 1-248).
T2 sequence: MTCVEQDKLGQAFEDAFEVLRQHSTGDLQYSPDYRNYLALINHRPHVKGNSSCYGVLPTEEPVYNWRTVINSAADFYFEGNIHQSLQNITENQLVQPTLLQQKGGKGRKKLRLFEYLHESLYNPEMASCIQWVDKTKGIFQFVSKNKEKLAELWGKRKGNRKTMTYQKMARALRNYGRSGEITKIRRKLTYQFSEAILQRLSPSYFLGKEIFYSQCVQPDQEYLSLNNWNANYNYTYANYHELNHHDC
The note with it: protein: recombinant; tags: N-terminal GST; dsDNA, one strand shown. In outline: as §1

The target of the next assay is ELF4 (Homo sapiens, UniProt Q99607 1-663). The note with it: protein: recombinant; tags: N-terminal GST; dsDNA, one strand shown. The essentials: as §1
ELF4, sequence (Q99607 whole entry): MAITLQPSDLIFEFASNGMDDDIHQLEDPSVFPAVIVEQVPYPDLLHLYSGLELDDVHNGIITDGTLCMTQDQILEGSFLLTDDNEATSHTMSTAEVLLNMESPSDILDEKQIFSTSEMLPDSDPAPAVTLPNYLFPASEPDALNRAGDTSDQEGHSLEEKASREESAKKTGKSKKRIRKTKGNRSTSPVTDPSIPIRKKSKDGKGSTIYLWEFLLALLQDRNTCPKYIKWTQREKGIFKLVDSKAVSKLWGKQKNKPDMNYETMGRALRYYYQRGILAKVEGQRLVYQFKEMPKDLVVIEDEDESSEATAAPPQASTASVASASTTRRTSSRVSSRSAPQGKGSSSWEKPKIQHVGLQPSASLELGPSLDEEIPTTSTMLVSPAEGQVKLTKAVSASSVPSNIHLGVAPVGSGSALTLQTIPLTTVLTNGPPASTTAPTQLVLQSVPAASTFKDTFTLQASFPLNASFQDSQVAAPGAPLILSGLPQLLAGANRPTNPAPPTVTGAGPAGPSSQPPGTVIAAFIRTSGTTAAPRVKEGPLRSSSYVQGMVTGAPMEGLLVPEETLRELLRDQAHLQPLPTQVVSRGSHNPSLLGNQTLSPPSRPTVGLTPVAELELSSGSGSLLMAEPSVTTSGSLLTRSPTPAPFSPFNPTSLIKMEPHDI
For the next assay, the target named is T3, ELK4 (Homo sapiens, UniProt P28324-2 1-405).
T3 sequence: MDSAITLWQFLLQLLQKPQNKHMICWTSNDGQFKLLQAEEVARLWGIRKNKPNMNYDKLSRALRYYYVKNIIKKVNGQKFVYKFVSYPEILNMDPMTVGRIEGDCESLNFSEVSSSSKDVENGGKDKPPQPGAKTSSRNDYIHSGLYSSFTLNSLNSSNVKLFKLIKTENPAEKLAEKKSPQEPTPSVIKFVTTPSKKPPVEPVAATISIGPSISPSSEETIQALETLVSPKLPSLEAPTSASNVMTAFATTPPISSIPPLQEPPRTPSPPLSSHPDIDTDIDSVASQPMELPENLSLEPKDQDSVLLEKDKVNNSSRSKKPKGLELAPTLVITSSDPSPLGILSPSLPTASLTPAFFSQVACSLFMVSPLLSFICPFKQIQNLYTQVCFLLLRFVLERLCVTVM
To be noted: protein: recombinant; tags: N-terminal GST; dsDNA, one strand shown. The essentials:
as §1

In a further assay the target is T4, ETV2 (Homo sapiens, UniProt O00321 1-342).
T4 sequence: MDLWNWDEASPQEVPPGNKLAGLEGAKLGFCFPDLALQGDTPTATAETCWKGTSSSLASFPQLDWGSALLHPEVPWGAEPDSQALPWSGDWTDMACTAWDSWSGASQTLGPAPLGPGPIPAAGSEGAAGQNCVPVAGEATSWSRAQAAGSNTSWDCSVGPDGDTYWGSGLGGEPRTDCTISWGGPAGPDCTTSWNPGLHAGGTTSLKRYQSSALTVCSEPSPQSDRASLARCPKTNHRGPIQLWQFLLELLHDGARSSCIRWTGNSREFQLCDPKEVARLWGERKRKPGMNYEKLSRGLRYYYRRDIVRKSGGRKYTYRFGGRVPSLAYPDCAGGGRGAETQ
To be noted: protein: recombinant; tags: N-terminal GST; dsDNA, one strand shown. In outline:
as §1

The target of the next assay is T5, ELF3 (Homo sapiens, UniProt P78545 1-371).
T5 sequence: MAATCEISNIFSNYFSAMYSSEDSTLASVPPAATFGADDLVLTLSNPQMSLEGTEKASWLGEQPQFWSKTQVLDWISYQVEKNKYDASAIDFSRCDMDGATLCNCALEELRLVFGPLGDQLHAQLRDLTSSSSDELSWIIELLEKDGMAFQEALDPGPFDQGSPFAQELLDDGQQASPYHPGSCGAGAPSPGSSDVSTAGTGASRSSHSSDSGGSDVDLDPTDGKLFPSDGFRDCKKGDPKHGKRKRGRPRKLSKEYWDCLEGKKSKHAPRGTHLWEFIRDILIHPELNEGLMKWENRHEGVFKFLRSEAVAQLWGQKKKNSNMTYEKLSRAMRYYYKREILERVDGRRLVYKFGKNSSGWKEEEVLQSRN
The note with it: protein: recombinant; tags: N-terminal GST; dsDNA, one strand shown. In outline: as §1

The target in another assay is CRX (Homo sapiens, UniProt O43186 1-299). The note with it: protein: recombinant; tags: N-terminal GST; dsDNA, one strand shown. The essentials: as §1
CRX, sequence (O43186 whole entry): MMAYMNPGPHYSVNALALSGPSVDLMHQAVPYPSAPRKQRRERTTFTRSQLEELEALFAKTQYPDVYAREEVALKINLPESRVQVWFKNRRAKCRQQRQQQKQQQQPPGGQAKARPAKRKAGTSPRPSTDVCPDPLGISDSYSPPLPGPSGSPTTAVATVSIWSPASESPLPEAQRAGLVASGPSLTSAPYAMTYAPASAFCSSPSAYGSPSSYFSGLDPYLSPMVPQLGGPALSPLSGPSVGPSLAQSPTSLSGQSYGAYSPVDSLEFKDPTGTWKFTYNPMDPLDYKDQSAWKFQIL
For another assay, the target named is ETV1 (Homo sapiens, UniProt P50549 1-477). To be noted: protein: recombinant; tags: N-terminal GST; dsDNA, one strand shown. In outline:
as §1

The target in the next assay is T6, ERF (Homo sapiens, UniProt P50548 1-548).
T6 sequence: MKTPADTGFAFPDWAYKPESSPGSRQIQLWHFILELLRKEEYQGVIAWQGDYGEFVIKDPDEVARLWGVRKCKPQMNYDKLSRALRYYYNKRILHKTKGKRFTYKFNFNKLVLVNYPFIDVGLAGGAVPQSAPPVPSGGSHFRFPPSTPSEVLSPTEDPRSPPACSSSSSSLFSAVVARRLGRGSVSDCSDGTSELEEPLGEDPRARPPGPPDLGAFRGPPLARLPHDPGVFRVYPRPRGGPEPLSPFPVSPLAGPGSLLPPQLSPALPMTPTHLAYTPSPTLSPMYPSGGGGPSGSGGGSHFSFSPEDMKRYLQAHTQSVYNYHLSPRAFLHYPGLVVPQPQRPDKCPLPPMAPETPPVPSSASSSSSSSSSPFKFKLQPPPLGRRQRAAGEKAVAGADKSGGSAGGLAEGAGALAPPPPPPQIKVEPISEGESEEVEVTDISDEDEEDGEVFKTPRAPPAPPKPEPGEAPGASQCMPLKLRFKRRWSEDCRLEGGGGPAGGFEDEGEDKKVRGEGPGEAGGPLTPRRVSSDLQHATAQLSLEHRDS
To be noted: protein: recombinant; tags: N-terminal GST; dsDNA, one strand shown. In outline: as §1

The next assay addresses T7, ETV3L (Homo sapiens, UniProt Q6ZN32 1-361).
T7 sequence: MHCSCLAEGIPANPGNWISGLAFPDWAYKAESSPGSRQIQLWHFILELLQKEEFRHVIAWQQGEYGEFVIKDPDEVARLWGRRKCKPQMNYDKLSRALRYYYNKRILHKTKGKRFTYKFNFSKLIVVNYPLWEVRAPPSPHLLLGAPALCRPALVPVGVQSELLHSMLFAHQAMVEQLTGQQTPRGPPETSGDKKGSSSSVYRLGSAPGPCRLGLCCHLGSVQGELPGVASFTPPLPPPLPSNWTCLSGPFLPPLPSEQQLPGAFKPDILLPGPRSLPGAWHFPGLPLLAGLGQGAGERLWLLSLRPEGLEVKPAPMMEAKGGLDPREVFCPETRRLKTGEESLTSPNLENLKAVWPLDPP
To be noted: protein: recombinant; tags: N-terminal GST; dsDNA, one strand shown. In outline: as §1

Another assay concerns the target T8, ETS2 (Homo sapiens, UniProt P15036 1-469).
T8 sequence: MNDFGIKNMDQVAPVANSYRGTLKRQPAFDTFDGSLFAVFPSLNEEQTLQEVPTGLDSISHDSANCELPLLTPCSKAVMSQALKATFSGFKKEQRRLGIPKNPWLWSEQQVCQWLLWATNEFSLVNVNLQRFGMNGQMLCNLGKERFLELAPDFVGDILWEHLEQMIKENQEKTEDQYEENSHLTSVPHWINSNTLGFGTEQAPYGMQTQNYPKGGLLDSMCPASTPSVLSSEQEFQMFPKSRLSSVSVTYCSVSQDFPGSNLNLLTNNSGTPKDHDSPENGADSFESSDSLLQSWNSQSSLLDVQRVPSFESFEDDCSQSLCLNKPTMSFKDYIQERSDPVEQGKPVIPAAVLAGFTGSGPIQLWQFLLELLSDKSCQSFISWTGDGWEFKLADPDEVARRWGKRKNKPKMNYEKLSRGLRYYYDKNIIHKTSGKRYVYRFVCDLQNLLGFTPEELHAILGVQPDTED
To be noted: protein: recombinant; tags: N-terminal GST; dsDNA, one strand shown. The essentials:
as §1

In another assay the target is T9, SPDEF (Homo sapiens, UniProt O95238 1-335).
T9 sequence: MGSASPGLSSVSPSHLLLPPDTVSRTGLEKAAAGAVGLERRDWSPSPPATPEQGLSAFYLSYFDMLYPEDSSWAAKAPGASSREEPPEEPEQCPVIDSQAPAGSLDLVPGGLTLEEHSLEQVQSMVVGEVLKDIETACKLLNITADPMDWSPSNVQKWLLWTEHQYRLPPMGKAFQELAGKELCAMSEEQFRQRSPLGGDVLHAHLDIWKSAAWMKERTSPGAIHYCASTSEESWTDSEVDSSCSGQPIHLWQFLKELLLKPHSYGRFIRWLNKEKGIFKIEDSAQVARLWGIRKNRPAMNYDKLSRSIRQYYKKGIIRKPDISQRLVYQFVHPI
The note with it: protein: recombinant; tags: N-terminal GST; dsDNA, one strand shown. In outline: as §1

The target in another assay is T10, ETV7 (Homo sapiens, UniProt Q9Y603 1-341).
T10 sequence: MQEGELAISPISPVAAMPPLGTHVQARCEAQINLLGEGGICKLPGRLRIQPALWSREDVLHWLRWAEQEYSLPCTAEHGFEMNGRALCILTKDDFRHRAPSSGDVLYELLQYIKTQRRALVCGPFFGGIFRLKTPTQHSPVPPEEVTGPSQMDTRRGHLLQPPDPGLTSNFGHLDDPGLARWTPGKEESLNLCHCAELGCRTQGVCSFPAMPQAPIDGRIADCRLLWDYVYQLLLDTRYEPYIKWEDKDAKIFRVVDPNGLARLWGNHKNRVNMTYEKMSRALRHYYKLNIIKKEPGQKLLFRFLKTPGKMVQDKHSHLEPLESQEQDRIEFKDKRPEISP
To be noted: protein: recombinant; tags: N-terminal GST; dsDNA, one strand shown. In outline: as §1

A further assay deals with T11, ELF5 (Homo sapiens, UniProt Q9UKW6-2 1-255).
T11 sequence: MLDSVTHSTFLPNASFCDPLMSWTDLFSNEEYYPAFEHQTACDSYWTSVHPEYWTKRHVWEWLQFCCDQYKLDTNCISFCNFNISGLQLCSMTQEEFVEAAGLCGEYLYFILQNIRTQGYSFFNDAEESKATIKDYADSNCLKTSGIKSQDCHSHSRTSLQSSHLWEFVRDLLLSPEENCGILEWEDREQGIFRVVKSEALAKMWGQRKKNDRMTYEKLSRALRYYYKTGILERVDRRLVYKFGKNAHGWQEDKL
The note with it: protein: recombinant; tags: N-terminal GST; dsDNA, one strand shown. In outline: as §1

A further assay has as its target T12, ETV3 (Homo sapiens, UniProt P41162-2 1-143).
T12 sequence: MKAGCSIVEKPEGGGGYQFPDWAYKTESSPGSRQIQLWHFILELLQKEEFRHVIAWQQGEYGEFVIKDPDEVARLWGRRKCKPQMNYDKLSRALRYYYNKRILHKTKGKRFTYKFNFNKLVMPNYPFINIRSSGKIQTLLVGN
To be noted: protein: recombinant; tags: N-terminal GST; dsDNA, one strand shown. The essentials:
as §1

Another assay addresses ETV6 (Homo sapiens, UniProt P41212 1-452). The note with it: protein: recombinant; tags: N-terminal GST; dsDNA, one strand shown. The essentials: as §1

HSF1, sequence (Q00613 whole entry): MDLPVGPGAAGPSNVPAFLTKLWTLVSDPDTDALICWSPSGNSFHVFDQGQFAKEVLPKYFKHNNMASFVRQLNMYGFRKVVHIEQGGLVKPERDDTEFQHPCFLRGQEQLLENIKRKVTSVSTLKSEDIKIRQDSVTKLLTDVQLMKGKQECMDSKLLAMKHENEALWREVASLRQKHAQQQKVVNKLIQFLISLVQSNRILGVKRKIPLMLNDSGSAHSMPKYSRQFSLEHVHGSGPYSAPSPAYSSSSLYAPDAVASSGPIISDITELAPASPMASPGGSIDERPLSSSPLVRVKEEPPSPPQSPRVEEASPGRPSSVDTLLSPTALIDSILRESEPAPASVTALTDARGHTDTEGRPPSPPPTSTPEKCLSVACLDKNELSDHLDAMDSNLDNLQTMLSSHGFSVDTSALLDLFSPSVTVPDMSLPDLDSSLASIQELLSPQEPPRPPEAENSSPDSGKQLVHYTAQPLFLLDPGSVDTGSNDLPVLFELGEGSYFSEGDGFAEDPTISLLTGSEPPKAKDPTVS
ETV6, sequence (P41212 whole entry): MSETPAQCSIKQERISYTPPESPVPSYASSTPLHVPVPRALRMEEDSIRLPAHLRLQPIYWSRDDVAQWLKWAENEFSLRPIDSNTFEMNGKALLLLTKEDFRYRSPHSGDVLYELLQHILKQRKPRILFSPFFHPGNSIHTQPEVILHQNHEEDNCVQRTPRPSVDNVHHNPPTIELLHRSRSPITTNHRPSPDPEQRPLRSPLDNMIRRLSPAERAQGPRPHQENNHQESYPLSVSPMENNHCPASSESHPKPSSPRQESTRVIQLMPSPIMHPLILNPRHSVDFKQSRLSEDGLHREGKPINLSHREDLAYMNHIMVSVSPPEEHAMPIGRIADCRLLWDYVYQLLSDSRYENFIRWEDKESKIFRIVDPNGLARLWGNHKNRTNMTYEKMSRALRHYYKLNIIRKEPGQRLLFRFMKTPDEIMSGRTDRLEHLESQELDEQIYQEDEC
ETV1, sequence (P50549 whole entry): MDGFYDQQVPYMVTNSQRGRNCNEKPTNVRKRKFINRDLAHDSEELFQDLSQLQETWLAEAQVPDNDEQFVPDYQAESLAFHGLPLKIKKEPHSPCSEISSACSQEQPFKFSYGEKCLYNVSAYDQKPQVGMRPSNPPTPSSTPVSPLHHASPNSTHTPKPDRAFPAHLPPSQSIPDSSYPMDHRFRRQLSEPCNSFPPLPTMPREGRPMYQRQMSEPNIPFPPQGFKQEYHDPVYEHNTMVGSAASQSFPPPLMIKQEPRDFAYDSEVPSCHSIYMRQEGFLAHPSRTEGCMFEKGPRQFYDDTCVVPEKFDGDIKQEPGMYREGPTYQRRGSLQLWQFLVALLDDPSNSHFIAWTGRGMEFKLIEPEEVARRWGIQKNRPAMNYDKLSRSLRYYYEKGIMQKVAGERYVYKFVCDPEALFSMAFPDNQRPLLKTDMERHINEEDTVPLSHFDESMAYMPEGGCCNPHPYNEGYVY
ETV5, sequence (P41161 whole entry): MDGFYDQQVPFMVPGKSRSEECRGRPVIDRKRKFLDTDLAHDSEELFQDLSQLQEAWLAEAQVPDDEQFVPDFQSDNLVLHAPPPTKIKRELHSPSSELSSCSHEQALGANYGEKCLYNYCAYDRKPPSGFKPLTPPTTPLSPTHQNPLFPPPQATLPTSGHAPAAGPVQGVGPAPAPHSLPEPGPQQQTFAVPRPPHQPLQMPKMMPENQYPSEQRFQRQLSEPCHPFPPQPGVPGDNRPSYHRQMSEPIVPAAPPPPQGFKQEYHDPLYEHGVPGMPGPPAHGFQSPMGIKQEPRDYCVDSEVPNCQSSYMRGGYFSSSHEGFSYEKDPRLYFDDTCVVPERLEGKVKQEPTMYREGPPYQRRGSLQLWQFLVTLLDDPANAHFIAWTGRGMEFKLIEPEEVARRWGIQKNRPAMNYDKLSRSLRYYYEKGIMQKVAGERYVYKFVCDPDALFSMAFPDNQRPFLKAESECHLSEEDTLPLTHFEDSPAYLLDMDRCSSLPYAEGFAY

On to CTTTGT, for which the binding signal with FEV is 1.28 fold enrichment (6-mer frequency, TF over GST control); with ETV5, 1.3 fold enrichment (6-mer frequency, TF over GST control); in the assay with HSF1, 1.22 fold enrichment (6-mer frequency, TF over GST control); with SPIC it was 1.21 fold enrichment (6-mer frequency, TF over GST control); with ELF4, 1.29 fold enrichment (6-mer frequency, TF over GST control); with ELK4, 1.43 fold enrichment (6-mer frequency, TF over GST control). The binding signal in the assay with ETV2 was 1.03 fold enrichment (6-mer frequency, TF over GST control); with ELF3, 1.23 fold enrichment (6-mer frequency, TF over GST control); in the assay with CRX, 1.38 fold enrichment (6-mer frequency, TF over GST control); with ETV1 it was 1.25 fold enrichment (6-mer frequency, TF over GST control); with ERF, 1.3 fold enrichment (6-mer frequency, TF over GST control); with ETV3L, 1.41 fold enrichment (6-mer frequency, TF over GST control). Also, the binding signal is 1.24 fold enrichment (6-mer frequency, TF over GST control) with ETS2; 1.21 fold enrichment (6-mer frequency, TF over GST control) with SPDEF; 1.36 fold enrichment (6-mer frequency, TF over GST control) with ETV7; 1.24 fold enrichment (6-mer frequency, TF over GST control) with ELF5; 1.32 fold enrichment (6-mer frequency, TF over GST control) with ETV3; 1.31 fold enrichment (6-mer frequency, TF over GST control) with ETV6.
